Results reported in PubChem BioAssay (NCI).
This is part of a sample that, as a whole, favours compounds with a hit. Of some 83,000 tested, about 20% had one in any assay.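 Cell lines were cultured in 96-well plates, exposed to a single compound concentration, and assessed for percent growth 48 hours later.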 Values without a mark were called inactive. Calls of active or inactive are those of the source. Rule for the calls: active = growth percent below 10; inactive = the rest.

How the values were obtained:
Assay in all cases: NCI-60 one-dose screen, 48 h (100 = growth as untreated, 0 = no growth, -100 = all killed)
Settings in all cases: 10 µM unless noted
SK-MEL-2 melanoma = test system: SK-MEL-2 melanoma
EKVX NSCLC = test system: EKVX NSCLC
SN12C renal = test system: SN12C renal
UO-31 renal = test system: UO-31 renal
TK-10 renal = test system: TK-10 renal
ACHN renal = test system: ACHN renal
CAKI-1 renal = test system: CAKI-1 renal
A498 renal = test system: A498 renal
CCRF-CEM leukemia = test system: CCRF-CEM leukemia
MOLT-4 leukemia = test system: MOLT-4 leukemia
RPMI-8226 leukemia = test system: RPMI-8226 leukemia
OVCAR-8 ovarian = test system: OVCAR-8 ovarian
OVCAR-5 ovarian = test system: OVCAR-5 ovarian
OVCAR-4 ovarian = test system: OVCAR-4 ovarian
SK-OV-3 ovarian = test system: SK-OV-3 ovarian
IGROV1 ovarian = test system: IGROV1 ovarian
OVCAR-3 ovarian = test system: OVCAR-3 ovarian
HS 578T breast = test system: HS 578T breast
NCI/ADR-RES ovarian = test system: NCI/ADR-RES ovarian

Row | SMILES | growth (SK-MEL-2 melanoma) | growth (EKVX NSCLC) | growth (SN12C renal) | growth (UO-31 renal) | growth (TK-10 renal) | growth (ACHN renal) | growth (CAKI-1 renal) | growth (A498 renal) | growth (CCRF-CEM leukemia) | growth (MOLT-4 leukemia) | growth (RPMI-8226 leukemia) | growth (OVCAR-8 ovarian) | growth (OVCAR-5 ovarian) | growth (OVCAR-4 ovarian) | growth (SK-OV-3 ovarian) | growth (IGROV1 ovarian) | growth (OVCAR-3 ovarian) | growth (HS 578T breast) | growth (NCI/ADR-RES ovarian)
1 | C[N+]1=C(/C=C/c2ccc(O)c3ncccc23)C(C)(C)c2ccccc21 | 44.9% | 58.7% | 42.7% | 30.6% | 97.1% | 31% | 25.7% | 101% | 75.8% | 56.1% | 53.6% | 53.7% | 52.5% | 27.7% | 23% | 46% | 83% | 49.2% | 14.6%
2 | CN1CCN(c2ccc(-c3ccc4ncc(C#N)c(Nc5ccc(F)c(Cl)c5)c4c3)cn2)CC1 | 49.7% | 48.4% | 62.5% | 28.7% | 34.1% | 17.4% | 27.2% | -7.02% (active) | 37.8% | 38.2% | 14.9% | 59.8% | 60.8% | 52.2% | 25.8% | 8.52% (active) | 58.6% | 52.2% | 67.8%
3 | COC(=O)c1ccc2[nH]c(O)c(C(=Nc3ccc(N(C)C(=O)CN4CCN(C)CC4)cc3)c3ccccc3)c2c1 | -4.99% (active) | 54% | 17.6% | 16% | 51.6% | 7.31% (active) | 4.65% (active) | -35.9% (active) | 10.7% | 12.1% | -6.02% (active) | 26% | 57.2% | 34.2% | 5.32% (active) | 10.2% | 50.5% | -18.2% (active) | 83.8%
4 | COc1ccc(OC)c(/C=C/C(=O)N/N=C/c2ccccc2)c1 | -1.33% (active) | 64% | 52.1% | 56.6% | 56.7% | 62.8% | 47.5% | 38.7% | 55.2% | 36.5% | 54.4% | 54.8% | 85% | 78.2% | 60% | 38.5% |  | 66.5% | 8.51% (active)
5 | CNCCCC12CCC(c3ccccc31)c1ccccc12 | 100% | 87.9% | 73.4% | 58% | 80.2% | 80.6% | 83.4% | 93.7% | 84.7% | 89.6% | 91% | 99.7% | 90.2% | 86.8% | 85.2% | 82.7% | 107% | 87.3% | 89.5%
6 | O=c1ccc(N=Nc2ccccc2)ccc1Cl | 77.6% | 65.9% | 60% | 77% | 111% | 75.9% | 76.1% | 191% | 31.3% | -1.36% (active) | 25.1% | 38.9% | 120% | 84.6% | 93.8% | 80.7% | 23.7% | 92.4% | -4.66% (active)
7 | Cc1cc(O)c(C2=NN(c3ccc(S(N)(=O)=O)cc3)C(c3ccccc3O)C2)cc1Cl (stereo not given) | 17.4% | -2.37% (active) | 15.1% | 9.61% (active) | 41.5% | 7.54% (active) | -13.6% (active) | 20.6% | 12.9% | -57.4% (active) | 15.4% | 4.04% (active) | -15.1% (active) | 44% | 34.1% | 0.983% (active) | -45.8% (active) | 8.33% (active) | 1.92% (active)
8 | C=C(C)[C@@H]1CC[C@]2(N=C=O)CC[C@]3(C)[C@H](CC[C@@H]4[C@@]5(C)Cc6c([nH]c7ccccc67)C(C)(C)[C@@H]5CC[C@]43C)[C@@H]12 | 108% | 89% | 72.4% | 64.8% | 21.1% | 99% | 69.9% | 137% | 67.6% | 61.4% | 18.8% | 70.7% | 92.9% | 72.7% | 89.4% | 84.3% | 89.2% | 92% | 83.5%
9 | OC(COc1ccccc1Cl)CN1CCN(c2cccc(Cl)c2)CC1 (stereo not given) | 106% | 119% | 104% | 83.1% | 107% | 101% | 99.1% | 108% | 113% | 107% | 115% | 91.9% | 97.8% | 110% | 109% | 122% |  | 112% | 
10 | Cc1cc2nc3cc(C)c(N)cc3[n+](-c3ccccc3)c2cc1N | 82.8% | 47.3% | 13.9% | 84.2% | 93.8% | 89.1% | 97.5% | 85.7% | 58.3% | 52.8% | 41.4% | 40.7% | 103% | 36.4% | 91.3% | 79.4% | 26.2% | 59.2% | 101%
11 | CN(C)c1ccc2nc3ccc(=[N+](C)C)c([N+](=O)[O-])c-3sc2c1 | 47.2% | 25% | 39.6% | 51.7% | 71.3% | 27.9% | 43.1% | 68.5% | 12.7% | 15.5% | 21.5% | 12.7% | -7.81% (active) | 0.851% (active) | 59.2% | 20% | -12.5% (active) | 37% | 7.62% (active)
12 | COc1ccc(/C=C(\C#N)n2nnc3c(F)cccc32)cc1 | 24.1% | 32.3% | 24.2% | 39.4% | 45.3% | 28.3% | 24.8% | -29.1% (active) | 18.9% | 14.4% | 17.9% | 16.3% | 15.7% | 37.8% | 39% | 13.2% | -34% (active) | -4.6% (active) | 0.281% (active)
13 | COc1ccc2c(c1)c(-c1ccc(-c3cn(C)c4ccc(OC)cc34)o1)cn2C | 45% | 46.1% | 75.8% | -8.28% (active) | 83.3% | 36.3% | 37.2% | 85.3% | 61.8% | 63.5% | 25.5% | 39.4% | 36.8% | -42.3% (active) | 93.4% | 70.2% | 23.2% | -31.2% (active) | 38.7%
14 | COc1cc(CCC[P+](c2ccccc2)(c2ccccc2)c2ccccc2)c(OC)c2c1OCO2 | -13.1% (active) | 25.4% | 29.6% | 93.9% | 12.1% | 94.1% | 75.8% | 41.5% | 37.8% | 44.4% | 10.4% | 9.83% (active) | 64.6% | 11.1% | 27.2% | 32.5% |  | 38.4% | 98.5%
15 | O=C(Cc1ccc(F)c(Cl)c1)Nc1cc(C2(C(F)(F)F)CC2)nn1CC1CCCCC1 | -48.8% (active) | 3.93% (active) | 6.18% (active) | -3.33% (active) | 3.08% (active) | -7.99% (active) | -14.3% (active) | -33.2% (active) | 20.1% | 11.7% | 4.24% (active) | 8.52% (active) | 0.818% (active) | 13.5% | -19.9% (active) | 24.5% | 6.25% (active) | -0.843% (active) | 4.86% (active)
16 | CCOC(=O)Cn1c(C)c(/C=N/NC(=O)c2cc3c(ccc4ccccc43)o2)c2ccccc21 | 44.1% | 41.1% | 34.4% | 40.2% | 58.8% | 28.4% | 47.1% | -6.48% (active) | 11.3% | 18.7% | 10.6% | 15.5% | 40% | 51% | 6.12% (active) | 26.3% | 0.688% (active) | 34.7% | 8.7% (active)
